From the supplement of paper PMC4723716

System: Plasmodium falciparum NF54 gametocytes
Assay: viability index relative to DMSO control (fraction); higher = less gametocyte killing
Conditions: 12.5 µM, incubation time: 72 h
In short: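 The viability index expresses each well's gametocyte particle count relative to the plate mean of solvent-only wells. Stage I–V P. falciparum NF54 gametocytes (0.50% gametocytemia, 1.25% hematocrit, 40 µl of serum-containing medium) were exposed to compound at 12.5 µM for 72 hr at 37°C under low oxygen in 384-well plates. They were stained for 20 min with 5 µl of 5 µM MitoTracker Red CMXRos, and 5 µl was then transferred into 40 µl of 500 nM dye in serum-free medium for imaging of three fields 30 min later.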

[1] = gametocyte stage: Stage I viability index
[2] = gametocyte stage: Stage II viability index
[3] = gametocyte stage: Stage III viability index
[4] = gametocyte stage: Stage IV viability index
[5] = gametocyte stage: Stage V viability index

Structure (SMILES) | viability index [1] | viability index [2] | viability index [3] | viability index [4] | viability index [5]
O=C(NC1CCN(Cc2ccccc2)CC1)c1cc(-c2cccnc2)nc2ccc(Cl)cc12 | 0.53 | 0.609 | 0.989 | 1.18 | 0.725
Cc1cc(=O)oc2c1ccc1oc(C(=O)c3ccccc3)c(C)c12 | 0.948 | 1 | 0.867 | 0.972 | 1.01
O=c1nc(C=Cc2ccc(Cl)cc2)oc2ccccc12 | 0.874 | 1.01 | 1 | 0.866 | 0.989
O=C(NC1CCN(Cc2ccccc2)CC1)c1cc(-c2ccncc2)nc2ccc(Cl)cc12 | 0.601 | 0.662 | 1.08 | 0.994 | 0.791
CC(=O)Nc1nnc(SCc2c(C)cc(C(C)(C)C)cc2C)s1 | 0.854 | 0.701 | 0.894 | 0.793 | 0.912
Cc1cc(Nc2ccc3ccccc3c2)n2ncnc2n1 | 0.567 | 0.521 | 0.755 | 0.79 | 0.626
OC(CNCC1CCCO1)Cn1c2ccc(Cl)cc2c2cc(Cl)ccc21 (stereo not given) | 0.0685 | 0.0647 | 0.468 | 0.65 | 0.56
CCOc1cc2c(cc1OCC)C(c1cc(Cl)ccc1O)NCC2 (stereo not given) | 0.0411 | 0.0883 | 0.488 | 0.532 | 0.675
CN1C=C(c2ccc3ccccc3n2)C(c2c[nH]c3ccccc23)c2ccccc21 (stereo not given) | 0.178 | 0.0874 | 0.273 | 0.294 | 0.351
CC(=O)c1sc(NC(=O)Nc2ccc(C)cc2C)nc1C | 0.271 | 0.455 | 0.673 | 0.801 | 0.714
CCCCNCC(O)(c1ccc(Cl)cc1)c1ccc(Cl)cc1 | 0.00663 | 0.0541 | 0.364 | 0.422 | 0.396
CC(=O)NCCc1nc2ccccc2n1Cc1ccc(C(C)C)cc1 | 0.788 | 0.671 | 0.883 | 0.891 | 0.813
CC(C)(C)CC(C)(C)NCC(O)COc1ccc2c(c1)CCC2 (stereo not given) | 0.221 | 0.273 | 0.615 | 0.666 | 0.462
COc1ccc(C(=O)NC(c2ccc(Cl)cc2Cl)c2cc(Cl)c3cccnc3c2O)cc1 (stereo not given) | 0.0262 | 0.0341 | 0.0814 | 0.136 | 0.0779
CC(C)CCNCC(O)Cn1c2ccccc2c2ccccc21 (stereo not given) | 0.0507 | 0.0691 | 0.0706 | 0.193 | 0.0779
Cc1ccccc1OCCSc1nc2ccc(NC(=O)c3cccs3)cc2s1 | 1.13 | 0.918 | 1.08 | 0.927 | 1.27
O=C1CC(O)(C(F)(F)C(F)(F)F)Oc2ccccc21 (stereo not given) | 1.22 | 0.957 | 1.2 | 1.19 | 0.813
COC(=O)c1ccc(Cl)c2c1C1C=CCC1C(c1cccc3ccccc13)N2 (stereo not given) | 0.825 | 0.795 | 1.14 | 0.962 | 0.883
O=c1nc(C=Cc2ccc(Br)cc2)oc2ccccc12 | 0.838 | 0.88 | 0.843 | 0.978 | 0.935
CC(C)(C)c1ccc(C(=O)Nc2nc3ccccc3s2)cc1 | 0.787 | 0.834 | 0.813 | 0.812 | 0.736

Structure (SMILES) | viability index [1] | viability index [2] | viability index [3] | viability index [4] | viability index [5]
COc1cccc(C2(C)Nc3ccccc3-c3nc4ccccc4n32)c1 (stereo not given) | 0.113 | 0.0986 | 0.198 | 0.465 | 0.154
CSc1ccccc1C(=O)Nc1nc(-c2ccccn2)cs1 | 0.242 | 0.181 | 0.321 | 0.362 | 0.132
O=C(Nc1ccc(Br)cc1)Nc1cccc(Cl)c1 | 0.341 | 0.542 | 0.816 | 0.936 | 0.451
COc1ccc(C)c2sc(N(Cc3cccnc3)C(=O)c3ccc(C#N)cc3)nc12 | 0.441 | 0.704 | 0.95 | 0.794 | 1.01
CCN(CC)CCNc1ccnc2cc3ccccc3cc12 | 0.0323 | 0.0591 | 0.106 | 0.0475 | 0.039
CCOc1cc2c(cc1OCC)C(c1cc(C)c(O)c(C)c1)NCC2 (stereo not given) | 0.0111 | 0.123 | 0.642 | 0.851 | 0.78
COc1ccc(C2=C(c3ccc(OC)cc3)C3(c4ccccc4)C(=O)C2(c2ccccc2)C2C(=O)N(c4ccc(C)cc4)C(=O)C23)cc1 (stereo not given) | 0.682 | 0.679 | 0.949 | 1.02 | 0.967
Cc1ccc(CSCc2ccc(C(=O)NC3CC3)o2)cc1 | 0.678 | 0.965 | 1.07 | 0.924 | 0.978
CN(C)CCCNCc1ccc(-c2ccc(F)c(Cl)c2)o1 | 0.202 | 0.376 | 0.376 | 0.339 | 0.104
COc1ccccc1CNC(=O)C1c2ccccc2C(=O)N(CC(C)C)C1c1cccs1 (stereo not given) | 0.951 | 0.807 | 1.01 | 0.976 | 1
COc1ccc(NC(=O)C2c3ccccc3C(=O)N(CC(C)C)C2c2cccs2)cc1Cl (stereo not given) | 0.0453 | 0.00483 | 0.0636 | 0.24 | 0.11
Nc1ccc(-c2nc3cc(Cc4ccc5[nH]c(-c6ccc(N)cc6)nc5c4)ccc3[nH]2)cc1 | 0.0227 | 0.00833 | 0.0204 | 0.0127 | 0
OCCNc1nc(Nc2ccc(Cl)c(Cl)c2)nc2ccccc12 | 0.0254 | 0.246 | 0.665 | 0.484 | 0.442
COc1cccc(Nc2nc(N)c3ccccc3n2)c1 | 0.131 | 0.524 | 0.786 | 0.797 | 0.649
Cc1ccc(F)cc1NC(=O)c1cc(Cl)ccc1Nc1ccccc1 | 0.441 | 0.395 | 0.332 | 0.522 | 0.753
CCOc1cc2c(cc1OCC)C(c1cc(OC)c(O)cc1Cl)NCC2 (stereo not given) | 0.0243 | 0.0957 | 0.513 | 0.723 | 0.626
CCCN(CCC)CC(O)COc1ccccc1C(=O)Nc1ccccc1 (stereo not given) | 0.0829 | 0.175 | 0.46 | 0.593 | 0.516
CN1CCN(c2c3c(c(C#N)c4nc5ccccc5n24)CCC3)CC1 | 1.02 | 0.865 | 1.03 | 1.05 | 0.846
COc1ccc(C2NCCc3c2[nH]c2ccccc32)cc1CN1CCN(c2ccc(F)cc2)CC1 (stereo not given) | 0.0297 | 0.0183 | 0.0204 | 0.0222 | 0.0519
O=C(Nc1ccc(N2CCCCC2)c(Cl)c1)c1ccc(Br)o1 | 0.673 | 0.726 | 0.762 | 0.787 | 0.978

Structure (SMILES) | viability index [1] | viability index [2] | viability index [3] | viability index [4] | viability index [5]
COC(=O)c1ccc(C2C3=C(O)CC(c4ccc(F)cc4)CC3=Nc3ccccc3N2C(=O)c2ccccc2)cc1 (stereo not given) | 0.00524 | 0.005 | 0.0149 | 0 | 0
CN1c2ccccc2N(C)C1c1ccc2c(c1)OCO2 | 0.952 | 0.862 | 1.05 | 0.964 | 1.03
CCCCN(CCCC)S(=O)(=O)c1ccc(NC(=O)c2ccco2)cc1 | 0.943 | 0.963 | 0.951 | 0.842 | 0.831
Cc1c(C)n(Cc2ccc(F)cc2)c2ccc(C(=O)NCc3ccco3)cc12 | 0.478 | 0.756 | 0.932 | 0.827 | 1
COc1ccc2c(c1)OC(O)(C(F)(F)C(F)(F)F)CC2=O (stereo not given) | 0.676 | 0.929 | 1.15 | 0.97 | 1.11
O=C(Nc1ccc(Cl)cc1C(=O)Nc1ccncc1)c1ccc(Cl)cc1Cl | 0.139 | 0.589 | 0.935 | 0.927 | 0.637
O=[N+]([O-])c1ccc(C=NNc2nc3ccccc3[nH]2)cc1 | 0.0818 | 0.586 | 0.911 | 0.869 | 0.802
Oc1c2c(nc3ccccc13)CCCC2 | 0.828 | 0.959 | 0.985 | 0.87 | 0.961
COCCNCC(O)Cn1c2ccc(Cl)cc2c2cc(Cl)ccc21 (stereo not given) | 0.105 | 0.0937 | 0.407 | 0.511 | 0.429
O=C(NNc1cc(N2CCCC2)nc(N2CCCC2)n1)c1ccccc1 | 0 | 0.00749 | 0.275 | 0.516 | 0.377
O=C(NCC(c1ccsc1)N1CCCCCC1)c1ccc(C(F)(F)F)cc1 (stereo not given) | 0.653 | 0.881 | 0.843 | 0.9 | 0.725
OC(CNCc1ccccc1)Cn1c2ccccc2c2ccccc21 (stereo not given) | 0.0629 | 0.0658 | 0.172 | 0.342 | 0.26
COc1ccc(Nc2nc(NN=Cc3ccc(O)cc3)nc(Nc3ccc([N+](=O)[O-])cc3)n2)cc1 | 0.00437 | 0.05 | 0.233 | 0.142 | 0
O=C(NCCCN1CCC(N2CCCCC2)CC1)C1=Cc2cc(Br)ccc2OC1 | 0.0935 | 0.427 | 0.742 | 0.699 | 0.312
Nc1ccc(-c2nc3cc(Oc4ccc(Oc5ccc6[nH]c(-c7ccc(N)cc7)nc6c5)cc4)ccc3[nH]2)cc1 | 0.000874 | 0.0108 | 0.0271 | 0.0253 | 0
O=C(NCc1ccco1)C1CCN(S(=O)(=O)c2ccc(Br)cc2)CC1 | 0.938 | 0.983 | 0.99 | 0.824 | 0.945
CC1(c2ccccc2)Nc2ccccc2-c2nc3ccccc3n21 (stereo not given) | 0.183 | 0.109 | 0.298 | 0.498 | 0.0659
Cn1c(C(=O)c2cccc3ccccc23)nc2ccccc21 | 0.681 | 0.95 | 1.14 | 1.01 | 0.74
COc1ccccc1N=C1C(=O)c2ccccc2C(O)=C1N1CCCCC1 | 0.0188 | 0.0203 | 0.0297 | 0.0699 | 0.0879
CC1=C(CC(=O)c2cccc([N+](=O)[O-])c2)C(=O)c2ccccc2C1=O | 0.00612 | 0.00167 | 0.0706 | 0.196 | 0.234
